From PubChem BioAssay AID1159580 (chemical genetic matrix, 2015)
Screen size: about 5,500 compounds; about 2,000 (36%) were called active. Another 18% or so got no clear call; they are omitted. Cut-off read from the data, not from the text of the source: active = normalized growth mostly below about 0.91 (no sharp cut-off); inconclusive = no clear call, values can overlap the other calls; inactive = mostly above about 0.92. Some of the results follow.

Experiment: chemical genetic growth profiling, strain panel (AID 1159580);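 note: tested at 20 µM; growth read once vehicle control cultures reached saturation at 30 °C; 1 = growth at the plate median or of vehicle wells; lower values mean less growth of the strain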
Settings: S. cerevisiae deletion strains, growth OD
[1] = locus YAL013W, strain DEP1, stronger effect = lower value
[2] = locus YNL153C, strain GIM3, stronger effect = lower value
[3] = locus YPL055C, strain LGE1, stronger effect = lower value
[4] = locus YCL061C, strain MRC1, stronger effect = lower value
[5] = locus YHR030C, strain SLT2, stronger effect = lower value
[6] = locus YJL187C, strain SWE1, stronger effect = lower value
[7] = locus YHR079C, strain IRE1, stronger effect = lower value
[8] = locus YJL095W, strain BCK1, stronger effect = lower value
[9] = locus YJR066W, strain TOR1, stronger effect = lower value
[10] = locus YLR113W, strain HOG1, stronger effect = lower value
[11] = locus YNL183C, strain NPR1, stronger effect = lower value
[12] = locus YOR231W, strain MKK1, stronger effect = lower value
[13] = locus YPL256C, strain CLN2, stronger effect = lower value

Measured: normalized growth

N[C@@]1(C(=O)O)CC[C@@H](C(=O)O)C1
inactive: [1] 1.02 | locus YAL040C, strain CLN3, stronger effect = lower value 1.01 | locus YCL061C, strain MRC1 (second series), stronger effect = lower value 1 | locus YDR363W, strain ESC2, stronger effect = lower value 1.04 | locus YER002W, strain NOP16, stronger effect = lower value 1.01 | locus YGR229C, strain SMI1, stronger effect = lower value 1.03 | [2] 1 | locus YNL175C, strain NOP13, stronger effect = lower value 1.01 | locus YNL197C, strain WHI3, stronger effect = lower value 1.02 | locus YNL224C, strain SQS1, stronger effect = lower value 1.02 | locus YOR083W, strain WHI5 (second series), stronger effect = lower value 1.01 | [3] 1.02

N#C/C(=C\Nc1ccc2c(c1)OCCO2)S(=O)(=O)c1ccc(C(F)(F)F)cn1
active: [5] 0.593 | [6] 0.733 | locus YLR085C, strain ARP6, stronger effect = lower value 0.742 | locus YNL298W, strain CLA4 (second series), stronger effect = lower value 0.835
inactive: [1] 0.985 | locus YBR229C, strain ROT2, stronger effect = lower value 1 | [4] 1.03 | locus YDL101C, strain DUN1, stronger effect = lower value 0.995 | locus YDL134C, strain PPH21, stronger effect = lower value 1 | locus YDR150W, strain NUM1, stronger effect = lower value 1.01 | locus YEL061C, strain CIN8, stronger effect = lower value 0.974 | locus YGR078C, strain PAC10, stronger effect = lower value 1.02 | locus YHR087W, strain rtc3, stronger effect = lower value 1.01 | locus YJR043C, strain POL32, stronger effect = lower value 1.02 | locus YJR075W, strain HOC1, stronger effect = lower value 1.02 | locus YKL190W, strain CNB1, stronger effect = lower value 0.98 | locus YLR039C, strain RIC1, stronger effect = lower value 1.02 | locus YLR058C, strain SHM2 (second series), stronger effect = lower value 1 | locus YLR262C, strain YPT6, stronger effect = lower value 1.01 | locus YML094W, strain GIM5, stronger effect = lower value 0.906 | locus YMR219W, strain ESC1, stronger effect = lower value 0.993 | locus YMR263W, strain SAP30, stronger effect = lower value 1.02 | [2] 1.02 | locus YNL322C, strain KRE1, stronger effect = lower value 0.996 | locus YNR030W, strain Alg12, stronger effect = lower value 0.978 | [3] 1.11 | locus YPL241C, strain CIN2, stronger effect = lower value 0.966 | locus YPR135W, strain CTF4, stronger effect = lower value 1.06

O=C(O)c1cccc2cccc(C(=O)O)c12
active: locus YAR019C, strain CDC15, stronger effect = lower value 0.085 | locus YBL105C, strain PKC1, stronger effect = lower value 0.0837 | locus YBR135W, strain CKS1, stronger effect = lower value 0.0904 | locus YBR136W, strain MEC1, stronger effect = lower value 0.0904 | locus YBR160W, strain CDC28, stronger effect = lower value 0.086 | locus YDL017W, strain CDC7, stronger effect = lower value 0.0824 | locus YDL028C, strain MPS1, stronger effect = lower value 0.0878 | locus YDL108W, strain KIN28, stronger effect = lower value 0.0876 | locus YDL214C, strain PRR2, stronger effect = lower value 0.0872 | locus YDR052C, strain DBF4, stronger effect = lower value 0.0886 | locus YDR054C, strain cdc34, stronger effect = lower value 0.0879 | locus YDR477W, strain SNF1, stronger effect = lower value 0.0946 | locus YER123W, strain YCK3, stronger effect = lower value 0.0991 | locus YER133W, strain GLC7, stronger effect = lower value 0.0939 | locus YFL009W, strain cdc4, stronger effect = lower value 0.0889 | locus YFL029C, strain CAK1, stronger effect = lower value 0.0833 | locus YFR003C, strain YPI1, stronger effect = lower value 0.0828 | locus YFR019W, strain FAB1, stronger effect = lower value 0.0952 | locus YGR040W, strain KSS1, stronger effect = lower value 0.11 | locus YGR052W, strain FMP48, stronger effect = lower value 0.113 | locus YGR092W, strain DBF2, stronger effect = lower value 0.107 | [5] 0.123 | [7] 0.109 | locus YHR082C, strain KSP1, stronger effect = lower value 0.135 | locus YHR205W, strain SCH9, stronger effect = lower value 0.0046 | locus YIL147C, strain SLN1, stronger effect = lower value 0.0851 | [8] 0.118 | locus YJL128C, strain PBS2, stronger effect = lower value 0.0989 | locus YJL157C, strain FAR1, stronger effect = lower value 0.0897 | locus YJR016C, strain ILV3, stronger effect = lower value 0.0848 | locus YJR066W, strain TOR1 (second series), stronger effect = lower value 0.101 | [9] 0.145 | locus YKL048C, strain ELM1, stronger effect = lower value 0.12 | locus YKL067W, strain YNK1, stronger effect = lower value 0.0918 | locus YKL101W, strain HSL1, stronger effect = lower value 0.114 | locus YKL193C, strain SDS22, stronger effect = lower value 0.0868 | locus YKL203C, strain TOR2, stronger effect = lower value 0.108 | [10] 0.184 | locus YLR133W, strain CKI1, stronger effect = lower value 0.0857 | locus YLR403W, strain SFP1, stronger effect = lower value 0.00123 | locus YML070W, strain DAK1, stronger effect = lower value 0.117 | locus YMR001C, strain CDC5, stronger effect = lower value 0.0843 | locus YMR205C, strain PFK2 (second series), stronger effect = lower value 0.0905 | locus YMR277W, strain FCP1, stronger effect = lower value 0.0893 | locus YNL006W, strain LST8, stronger effect = lower value 0.077 | locus YNL020C, strain ARK1, stronger effect = lower value 0.0896 | locus YNL161W, strain CBK1, stronger effect = lower value 0.0944 | [11] 0.112 | locus YNL207W, strain RIO2, stronger effect = lower value 0.0871 | locus YNL222W, strain SSU72, stronger effect = lower value 0.089 | locus YNL307C, strain MCK1 (second series), stronger effect = lower value 0.103 | locus YOL078W, strain AVO1, stronger effect = lower value 0.0865 | locus YOL136C, strain PFK27, stronger effect = lower value 0.0961 | locus YOR061W, strain CKA2, stronger effect = lower value 0.0989 | locus YOR119C, strain RIO1, stronger effect = lower value 0.104 | [12] 0.115 | locus YOR329C, strain SCD5, stronger effect = lower value 0.082 | locus YPL031C, strain PHO85, stronger effect = lower value 0.102 | locus YPL153C, strain RAD53, stronger effect = lower value 0.101 | locus YPL204W, strain HRR25, stronger effect = lower value 0.0938 | locus YPL209C, strain IPL1, stronger effect = lower value 0.0815 | [13] 0.162 | locus YPR025C, strain CCL1, stronger effect = lower value 0.0896 | locus YPR106W, strain ISR1, stronger effect = lower value 0.281 | strain NNK1, stronger effect = lower value 0.0867 | strain TSCII, stronger effect = lower value 0.0877

O=C(O)c1cccc(O)c1O
inactive: locus YAL021C, strain ccr4, stronger effect = lower value 1.02 | locus YAL026C, strain drs2, stronger effect = lower value 1.02 | locus YAL030W, strain snc1, stronger effect = lower value 1.01 | locus YBL061C, strain skt5, stronger effect = lower value 1.03 | locus YBR009C, strain hhf1, stronger effect = lower value 1.02 | locus YBR023C, strain chs3, stronger effect = lower value 1.02 | locus YBR171W, strain sec66, stronger effect = lower value 1.03 | locus YBR231C, strain swc5, stronger effect = lower value 1.02 | locus YBR279W, strain paf1, stronger effect = lower value 1.02 | locus YCL011C, strain gbp2, stronger effect = lower value 1.02 | locus YCL016C, strain dcc1, stronger effect = lower value 1.01 | [4] 1.01 | locus YCL069W, strain vba3, stronger effect = lower value 1.02 | locus YCR088W, strain abp1, stronger effect = lower value 1.02 | locus YDL005C, strain med2, stronger effect = lower value 1.02 | locus YDL040C, strain nat1, stronger effect = lower value 1.02 | locus YDR001C, strain nth1, stronger effect = lower value 1.02 | locus YDR069C, strain doa4, stronger effect = lower value 1.02 | locus YDR137W, strain rgp1, stronger effect = lower value 1.02 | locus YDR159W, strain sac3, stronger effect = lower value 1.03 | locus YDR195W, strain ref2 0.997 | locus YDR297W, strain sur2, stronger effect = lower value 1.02 | locus YDR334W, strain swr1, stronger effect = lower value 1.02 | locus YDR335W, strain msn5, stronger effect = lower value 1.02 | locus YDR392W, strain spt3, stronger effect = lower value 1.04 | locus YEL003W, strain gim4, stronger effect = lower value 1.02 | locus YEL037C, strain rad23, stronger effect = lower value 1.02 | locus YEL061C, strain CIN8 (second series), stronger effect = lower value 1.02 | locus YER015W, strain faa2, stronger effect = lower value 1.03 | locus YER016W, strain bim1, stronger effect = lower value 1.01 | locus YER111C, strain swi4, stronger effect = lower value 1.03 | locus YER155C, strain BEM2 (second series), stronger effect = lower value 1.04 | locus YFR010W, strain ubp6, stronger effect = lower value 1.02 | locus YGL167C, strain pmr1, stronger effect = lower value 1.02 | locus YGL173C, strain kem1, stronger effect = lower value 1.03 | locus YGL227W, strain vid30, stronger effect = lower value 1.03 | locus YGL240W, strain doc1, stronger effect = lower value 1.02 | locus YGL253W, strain hxk2, stronger effect = lower value 1.02 | locus YHR013C, strain ard1, stronger effect = lower value 1.02 | locus YHR027C, strain rpn1, stronger effect = lower value 1.01 | [5] 1.06 | [7] 1.03 | locus YHR142W, strain chs7, stronger effect = lower value 1.01 | locus YJL092W, strain hpr5, stronger effect = lower value 1.02 | locus YJL095W, strain BCK1 (second series), stronger effect = lower value 1.01 | [8] 1.03 | locus YJL115W, strain asf1, stronger effect = lower value 1.03 | locus YJL129C, strain trk1, stronger effect = lower value 1.04 | locus YJL154C, strain vps35, stronger effect = lower value 1.02 | locus YJL164C, strain tpk1, stronger effect = lower value 1 | locus YJL166W, strain qcr8, stronger effect = lower value 1.02 | [6] 1.03 | [9] 0.99 | locus YKL160W, strain elf1, stronger effect = lower value 1.03 | locus YKR026C, strain gcn3, stronger effect = lower value 1.03 | locus YKR091W, strain srl3, stronger effect = lower value 1.02 | locus YLL001W, strain dnm1, stronger effect = lower value 1.02 | locus YLL026W, stronger effect = lower value 1.02 | locus YLL041C, strain sdh2, stronger effect = lower value 1.02 | locus YLR027C, strain aat2, stronger effect = lower value 1.01 | [10] 1.06 | locus YLR221C, strain rsa3, stronger effect = lower value 1.01 | locus YLR258W, strain gsy2, stronger effect = lower value 1.02 | locus YLR262C, strain YPT6 (second series), stronger effect = lower value 1.02 | locus YLR320W, strain mms22, stronger effect = lower value 1.03 | locus YLR342W, strain FKS1, stronger effect = lower value 1.03 | locus YLR357W, strain rsc2, stronger effect = lower value 1.01 | locus YLR370C, strain arc18, stronger effect = lower value 1.01 | locus YLR384C, strain iki3, stronger effect = lower value 1.02 | locus YML120C, strain ndi1, stronger effect = lower value 1.01 | locus YMR058W, strain fet3, stronger effect = lower value 1.02 | locus YMR125W, strain sto1, stronger effect = lower value 1.04 | locus YMR129W, stronger effect = lower value 1.03 | locus YMR205C, strain PFK2, stronger effect = lower value 1.03 | locus YMR231W, strain pep5, stronger effect = lower value 1.02 | locus YNL071W, strain lat1, stronger effect = lower value 1.01 | [11] 0.987 | locus YNL209W, strain ssb2, stronger effect = lower value 1.02 | locus YNL248C, strain rpa49, stronger effect = lower value 1.01 | locus YNL322C, strain KRE1 (second series), stronger effect = lower value 1.02 | locus YNR049C, strain mso1, stronger effect = lower value 1.02 | locus YOR001W, strain rrp6, stronger effect = lower value 1.03 | locus YOR070C, strain gyp1, stronger effect = lower value 1.02 | locus YOR080W, strain dia2, stronger effect = lower value 1.02 | locus YOR083W, strain WHI5, stronger effect = lower value 1.03 | locus YOR106W, strain vam3, stronger effect = lower value 1.02 | [12] 1.05 | locus YOR265W, strain rbl2, stronger effect = lower value 1.01 | locus YOR270C, strain vph1, stronger effect = lower value 1.05 | locus YOR290C, strain snf2, stronger effect = lower value 1.03 | locus YPL051W, strain arl3, stronger effect = lower value 1.02 | locus YPL078C, strain atp4, stronger effect = lower value 1.03 | locus YPL106C, strain sse1, stronger effect = lower value 1.02 | locus YPL240C, strain hsp82, stronger effect = lower value 1.03 | [13] 1.05
